MCF10A rereplic: inducers of DNA re-replication in MCF 10A breast cells. MCF 10A DNA re-replication, Hoechst nuclear intensity, 48 h. 350,000 compounds, 2.9% hits. AID 624296. Potency, µM (top dose mostly 46.1 µM), most hits filed as activators; note: nearly all actives have a fitted effect of over 50% in size
KCNH2 3.1 inh: inhibitors of human KCNH2 3.1 potassium channel isoform | U2OS KCNH2 3.1, thallium flux FluxOr; stronger effect = lower value | activity change, % (tested at about 1.8 µM) | 340,000 compounds, 0.95% hits;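 active = maximum activity change below -70%; inconclusive = maximum activity change from -70% to -50%; inactive = maximum activity change above -50%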;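 note: thallium influx rate constant from kinetic fluorescence after stimulation buffer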
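Steps: virus added to U2OS suspension (4 h, RT, dark); medium with 10% FBS added, cells plated, 37 C overnight; FluxOr/Red40 loading buffer 45 min RT; stimulation buffer, 2 min kinetic read; rate constant normalized.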
KB-3-1 cytotox: kills parental KB-3-1 adenocarcinoma cells. KB-3-1 viability, CellTiter-Glo ATP luminescence, 72 h. Potency, µM (series often up to 46.1 µM), most hits filed as cytotoxic. 400,000 compounds, 1.4% hits. AID 1347075; note: nearly all actives have a fitted effect of over 60% in size
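Parental KB-3-1 adenocarcinoma cells in phenol-red-free DMEM with 10% FBS were pin-treated with compounds at several concentrations, incubated 72 h at 37 °C, and viability read by CellTiter-Glo luminescence; concentration-effect curves were fitted after normalization.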
KCNH2 WT inh: KCNH2 (human, wildtype) channel inhibition; activity change, % at 1.84 µM; Q12809; U2OS, BacMam KCNH2, thallium flux FluxOr; stronger effect = lower value; AID 720551; 340,000 compounds, 0.37% hits;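 active = maximum activity change below -70%; inconclusive = maximum activity change between -70% and -50%; inactive = maximum activity change above -50%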
Target sequence (Q12809 whole entry, looked up): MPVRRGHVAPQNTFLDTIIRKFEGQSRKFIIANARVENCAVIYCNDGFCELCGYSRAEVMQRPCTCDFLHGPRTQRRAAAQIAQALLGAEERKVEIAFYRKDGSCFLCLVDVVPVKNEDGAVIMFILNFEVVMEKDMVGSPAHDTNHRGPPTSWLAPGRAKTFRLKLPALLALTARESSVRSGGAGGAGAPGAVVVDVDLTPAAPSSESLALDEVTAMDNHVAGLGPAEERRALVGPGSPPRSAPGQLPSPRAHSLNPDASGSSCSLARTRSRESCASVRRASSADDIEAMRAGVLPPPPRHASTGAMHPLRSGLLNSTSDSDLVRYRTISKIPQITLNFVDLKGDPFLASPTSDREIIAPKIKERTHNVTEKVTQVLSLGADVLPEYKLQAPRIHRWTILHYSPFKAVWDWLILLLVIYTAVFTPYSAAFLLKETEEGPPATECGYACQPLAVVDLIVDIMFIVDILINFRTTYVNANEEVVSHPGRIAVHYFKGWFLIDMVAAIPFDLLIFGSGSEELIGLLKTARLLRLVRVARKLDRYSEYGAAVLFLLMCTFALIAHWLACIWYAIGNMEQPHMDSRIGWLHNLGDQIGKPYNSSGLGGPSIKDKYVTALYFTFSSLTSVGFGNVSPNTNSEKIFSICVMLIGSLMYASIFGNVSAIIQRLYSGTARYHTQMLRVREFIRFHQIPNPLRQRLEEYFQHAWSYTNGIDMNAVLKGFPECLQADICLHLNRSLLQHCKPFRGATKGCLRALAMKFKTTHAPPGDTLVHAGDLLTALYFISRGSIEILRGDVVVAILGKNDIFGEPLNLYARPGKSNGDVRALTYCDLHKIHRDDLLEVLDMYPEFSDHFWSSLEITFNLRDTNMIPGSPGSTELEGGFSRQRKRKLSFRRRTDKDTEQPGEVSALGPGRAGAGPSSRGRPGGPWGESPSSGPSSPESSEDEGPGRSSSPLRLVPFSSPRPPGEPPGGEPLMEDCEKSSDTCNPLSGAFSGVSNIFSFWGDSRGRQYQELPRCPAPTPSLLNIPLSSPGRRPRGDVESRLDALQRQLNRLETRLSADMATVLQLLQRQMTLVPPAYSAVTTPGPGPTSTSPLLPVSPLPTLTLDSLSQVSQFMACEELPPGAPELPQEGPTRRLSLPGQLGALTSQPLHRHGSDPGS
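U2OS cells were transduced with wild-type KCNH2 virus (2.03 x 10^8 / mL) for 4 h at room temperature, then cultured overnight at 37 C. Thallium flux was read with FluxOr dye. Rate constants were normalized to DMSO controls.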
KB-V1 MDR tox: KB-V1 MDR subline cytotoxicity | AID 1347076 | Potency, µM (highest dose often 46.1 µM), hits mostly cytotoxic | KB-V1 MDR cells viability, CellTiter-Glo, 72 h | 400,000 compounds, 3.4% hits; note: nearly all actives have a fitted effect of over 60% in size
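Cytotoxicity via CellTiter-Glo luminescence after 72 h compound exposure at 37 degrees C. Cells: drug-selected KB-V1 line, DMEM phenol-red free plus 10% FBS. Compounds tested at multiple concentrations; normalized data fitted to concentration-effect curves.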
SW480 rereplic: DNA re-replication induction in SW480 cells | SW480 DNA re-replication, Hoechst DNA content imaging, 48 h | Potency, µM (top dose mostly 46.1 µM), actives largely listed as activators | 340,000 compounds, 1.8% hits; note: nearly all actives have a fitted effect of over 55% in size
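Hoechst fluorescence of nuclei (405 nm excitation, 500-530 nm emission) measured by plate-scanning imager after 48 hr compound exposure at 37 C; re-replication scored as increased number of nuclei with elevated intensity.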
Of the large screens only hits and unclear results are named; the others gave an inactive call. An excerpt weighted towards active compounds, which were near 7.6% of everything screened. Unless noted, calls come from the whole dose curve; as a rule, active = well fitted curve in the direction sought with a large enough effect; inconclusive = small, poorly fitted or top-dose-only effect, or another doubt; inactive = no such curve, though single readings can be large; an effect the other way counts as inactive or inconclusive.

CCCCOc1ccc(-c2cc(C(=O)NNC(=S)NCC)c3ccccc3n2)cc1	KB-3-1 cytotox 7.31µM, KB-V1 MDR tox 6.51µM
N#CCc1nc2ccc(S(=O)(=O)N3CCOCC3)cc2s1	MCF10A rereplic 13µM
Cc1ccc(Cc2nnc3n(-c4ccccc4)nc(C(=O)c4ccccc4)n3c2=O)cc1	MCF10A rereplic 16µM, KB-3-1 cytotox inconclusive, KB-V1 MDR tox 8.2µM, SW480 rereplic 18µM
COC(=O)Nc1ccc(S(=O)(=O)N2CCCC(C(=O)N3CC(C)OC(C)C3)C2)cc1 (stereo unspecified)	MCF10A rereplic inconclusive
COc1ccc(N(C)C(=S)Nc2ccc3nc(C)c(C)nc3c2)cc1	KB-V1 MDR tox 13µM
COc1cc2c(cc1OC)-c1nc3ccccc3c(=O)n1C(C)(C)C2	KB-V1 MDR tox 9.2µM
Cn1c(CNC(=O)c2ccccc2F)nnc1SCC(=O)N1CCN(c2ccccc2)CC1	KB-3-1 cytotox inconclusive
Cc1nc2ccc(NC(=S)NCc3ccccc3)cc2nc1C	KB-V1 MDR tox inconclusive
CCC1CCc2sc(C(=O)NC3CCN(Cc4ccccc4)CC3)cc2C1 (stereo unspecified)	MCF10A rereplic inconclusive, KB-3-1 cytotox inconclusive, SW480 rereplic inconclusive
CCC(CC)C(=O)Nc1cccc(C(=O)NC(C)(C)C)c1	KB-V1 MDR tox inconclusive
Cc1nn(Cc2ccc(F)cc2)c(C)c1NC(=O)c1cnn2c1NC(c1cccs1)CC2C(F)(F)F (stereo unspecified)	KB-V1 MDR tox 21µM
Cc1ccc(/C(N)=N/OC(=O)c2cccs2)cc1	KCNH2 3.1 inh -185, KCNH2 WT inh -176
O=C1CC(c2cccs2)Cc2nc(NCC3CCCO3)ncc21 (stereo unspecified)	KB-V1 MDR tox 16.4µM
Cc1ccc(-n2nc(C(=O)N3CCN(c4cccc(C(F)(F)F)c4)CC3)c3c4ccccc4n(C)c3c2=O)cc1	none (no result: MCF10A rereplic, KCNH2 3.1 inh, KCNH2 WT inh, SW480 rereplic)
O=C1C=C(Nc2ccccc2)C(=O)c2ccccc21	KB-3-1 cytotox inconclusive, KB-V1 MDR tox inconclusive, SW480 rereplic inconclusive
Cc1cccc(C(=O)Oc2c(Br)cc(Br)cc2/C=N/NC(=O)c2ccncc2)c1	none
Brc1ccccc1C1CC(c2ccccc2)=Nc2ccccc2N1 (stereo unspecified)	MCF10A rereplic 23µM, SW480 rereplic inconclusive
CCC1(C)Cc2c(sc3nnn(Cc4ccccc4Cl)c(=O)c23)CO1 (stereo unspecified)	MCF10A rereplic 16µM, KB-V1 MDR tox 21µM
Nc1[nH]n2c(=O)c3c(nc2c1N=Nc1ccccc1)CCCC3	MCF10A rereplic inconclusive, KB-3-1 cytotox 12µM, KB-V1 MDR tox 13µM
Cc1cc(NC(=O)CSc2ccccc2)no1	none
CCOC(=O)[C@]12CCCC=C1N(Cc1ccc3c(c1)OCO3)C(=O)[C@H](CC(=O)NCc1cccc3ccccc13)C2	KB-V1 MDR tox inconclusive (no result: MCF10A rereplic, KCNH2 3.1 inh, KCNH2 WT inh, SW480 rereplic)
CC(=O)CC(=O)Nc1ncccn1	none
Cc1cc(C(=O)C(C)OC(=O)c2ccc(NC(=O)CC#N)cc2)c(C)n1-c1ccc(OC(F)F)cc1 (stereo unspecified)	KB-3-1 cytotox 2.91µM, KB-V1 MDR tox 18.4µM
O=c1ccnc(Nc2ccc3c(c2)OCCO3)[nH]1	none
CCOCCCNC(=O)/C(C#N)=C/c1ccc(Cl)c([N+](=O)[O-])c1	MCF10A rereplic 18µM, KB-3-1 cytotox inconclusive, KB-V1 MDR tox inconclusive
Cc1cc(C)c2c(NC(=O)CCl)nn(C)c2n1	SW480 rereplic inconclusive
Cc1c(NC(=O)COC(=O)/C=C/c2cccc(Br)c2)c(=O)n(-c2ccccc2)n1C	KB-V1 MDR tox inconclusive
CC1CCc2c(sc(NC(=O)c3cc(-c4ccc(Br)cc4)on3)c2C(N)=O)C1 (stereo unspecified)	KB-V1 MDR tox inconclusive (no result: MCF10A rereplic, KCNH2 3.1 inh, KCNH2 WT inh, SW480 rereplic)
CCCn1c(SCc2nc(N)nc(N3CCCCC3)n2)nc2c1c(=O)n(C)c(=O)n2C	none
Cc1cc(N/N=C/c2ccccc2Br)nc2ccccc12	MCF10A rereplic inconclusive, KCNH2 3.1 inh -82.4
CCCN(CC(=O)Nc1ccccc1C)C(=O)c1ccc(-c2ccccc2)cc1	none
COc1cccc(/C=N/NC(=O)c2ccc(N3CCCC3=O)cc2)c1	MCF10A rereplic 13µM, KB-3-1 cytotox 16µM, KB-V1 MDR tox inconclusive, SW480 rereplic 1.8µM
CC(=O)Nc1c2c(nn1-c1ccc(C)cc1C)CSC2	none

Screening data from PubChem BioAssay.
